{
  "source": "PubChem BioAssay",
  "note": "This is one part of the list. Active and inactive are the calls of the source.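 The calls were made as follows: active = ratio signal rise beyond 5 SD above unstimulated control wells' mean, seen in both duplicate runs; inactive = the rest.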",
  "data": [
    {"target": "Short transient receptor potential channel 6 (Mus musculus) (UniProt Q61143)", "sequence (Q61143 whole entry, looked up)": "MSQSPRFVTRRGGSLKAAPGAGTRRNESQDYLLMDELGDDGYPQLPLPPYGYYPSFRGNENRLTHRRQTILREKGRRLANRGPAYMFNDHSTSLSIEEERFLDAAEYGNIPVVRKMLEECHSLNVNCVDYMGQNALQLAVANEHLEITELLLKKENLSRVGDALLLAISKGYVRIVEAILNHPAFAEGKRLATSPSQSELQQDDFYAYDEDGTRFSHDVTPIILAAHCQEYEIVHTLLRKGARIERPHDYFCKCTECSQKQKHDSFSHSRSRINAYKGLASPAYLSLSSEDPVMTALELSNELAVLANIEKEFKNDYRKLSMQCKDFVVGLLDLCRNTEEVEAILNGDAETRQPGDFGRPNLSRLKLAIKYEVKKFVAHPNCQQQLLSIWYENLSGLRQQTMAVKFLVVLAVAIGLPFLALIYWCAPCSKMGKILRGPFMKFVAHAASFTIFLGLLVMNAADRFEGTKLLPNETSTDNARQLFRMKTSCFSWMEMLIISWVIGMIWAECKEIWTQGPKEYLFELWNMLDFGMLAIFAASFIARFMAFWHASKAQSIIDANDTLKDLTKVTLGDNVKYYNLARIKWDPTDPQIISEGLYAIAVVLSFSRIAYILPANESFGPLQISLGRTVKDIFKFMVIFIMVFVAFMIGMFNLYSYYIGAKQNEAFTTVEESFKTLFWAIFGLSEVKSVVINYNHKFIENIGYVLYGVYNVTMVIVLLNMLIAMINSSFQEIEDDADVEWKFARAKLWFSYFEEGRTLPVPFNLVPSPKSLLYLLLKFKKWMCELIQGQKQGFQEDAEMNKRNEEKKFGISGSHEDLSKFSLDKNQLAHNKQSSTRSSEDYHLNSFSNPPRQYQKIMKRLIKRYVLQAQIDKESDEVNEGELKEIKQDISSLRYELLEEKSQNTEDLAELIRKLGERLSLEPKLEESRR", "experiment": "mouse TRPC6 channel activators, confirmation, HEK293 cells, membrane potential dye, duplicate (AID 488961);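 as to activation: plate controls were buffer EC0 wells for no effect and acetylcholine ECmax response for full effect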", "details": "HEK293-TRPC6 membrane potential dye fluorescence, FDSS, at 10 µM; hits give high values", "values": [
      {"smiles": "Cc1cc(N2CCN(S(=O)(=O)c3ccc(C)c(C)c3)CC2)c2ccccc2n1", "outcome": "inactive"},
      {"smiles": "N=c1c2c3c(sc2ncn1CCCN1CCOCC1)CCCCC3", "outcome": "inactive"},
      {"smiles": "CCCCc1nc(NCCN)c(C#N)c2c1CSC(C)(C)C2", "outcome": "inactive"},
      {"smiles": "CCN(CC)S(=O)(=O)c1ccc(N2CC(C(=O)NCc3cccnc3)CC2=O)cc1", "note": "(stereo unspecified)", "outcome": "inactive"},
      {"smiles": "Cc1cccn2c(=O)c3cc(C#N)c(=O)n(CCCN4CCOCC4)c3nc12", "outcome": "inactive"},
      {"smiles": "O=C(CN1CCCCCC1)N1c2ccccc2Sc2ccc(C(F)(F)F)cc21", "outcome": "inactive"},
      {"smiles": "CN1CCN(c2ccc([N+](=O)[O-])c(Sc3nc4ccccc4[nH]3)c2)CC1", "outcome": "inactive"},
      {"smiles": "O=S(=O)(c1cccc(Cn2nnc(-c3ccc(F)cc3)n2)c1)N1CCOCC1", "outcome": "inactive"},
      {"smiles": "Cn1c(/C(C#N)=C2/CCCCCN2)nc2ccccc21", "outcome": "inactive"},
      {"smiles": "CCC(C)(C)NC(=O)CN(C(=O)CCC(=O)Nc1nccs1)c1ccc2c(c1)OCO2", "outcome": "inactive"},
      {"smiles": "COc1ccc(-c2nnc(NC(=O)CS(=O)(=O)c3ccc(Cl)cc3)o2)c(OC)c1", "activation": "46.5% (active)"},
      {"smiles": "CCCCN(C)CCCNC(=O)c1cc(-c2cccs2)nc2ccccc12", "outcome": "inactive"},
      {"smiles": "Cc1ccc(NC(=S)N(CCCN2CCCC2)Cc2cccn2Cc2ccc(Cl)cc2)cc1", "outcome": "inactive"},
      {"smiles": "CCCN(CCc1ccccc1)C1CCc2c(O)cccc2C1", "note": "(stereo unspecified)", "activation": "88.5% (active)"},
      {"smiles": "Cc1cc(C)c2nc3nc(C)cc(C)c3c(N)c2c1", "outcome": "inactive"},
      {"smiles": "CCN(CC)CCNc1nc(-c2ccc(OC(F)F)cc2)c(C)s1", "outcome": "inactive"},
      {"smiles": "CCOc1ccc(/C(O)=C2/C(=O)C(=O)N(Cc3cccnc3)C2c2ccc(N(C)C)cc2)c(C)c1", "note": "(stereo unspecified)", "outcome": "inactive"},
      {"smiles": "O=C1CN(C(=O)c2ccccc2F)C(c2ccc(F)cc2)c2cc(F)ccc2N1", "note": "(stereo unspecified)", "outcome": "inactive"},
      {"smiles": "CCOC(=O)c1sc2nc(CSCC(=O)OCc3ccc(C(=O)OC)o3)[nH]c(=O)c2c1C", "activation": "134% (active)"},
      {"smiles": "c1ccc(C2CNCc3c2ccc2ccccc32)cc1", "note": "(stereo unspecified)", "outcome": "inactive"},
      {"smiles": "Cc1ccc2c(c1)C1CN(C)CCC1N2C(=S)Nc1ccc(Cl)cc1Cl", "note": "(stereo unspecified)", "outcome": "inactive"},
      {"smiles": "COC(=O)c1c(NC(=O)c2ccc(S(=O)(=O)N3CCOCC3)cc2)sc2c1CCN(C(C)C)C2", "outcome": "inactive"},
      {"smiles": "Cc1c(CCOC(=O)CC23CC4CC(CC(C)(C4)C2)C3)sc[n+]1Cc1ccc([N+](=O)[O-])cc1", "outcome": "inactive"},
      {"smiles": "CCc1ccc(OCC(=O)N(Cc2ccccc2)C2CCS(=O)(=O)C2)cc1", "note": "(stereo unspecified)", "outcome": "inactive"},
      {"smiles": "CC(C)(C)Nc1nc(-c2ccccn2)nc2ccccc12", "outcome": "inactive"},
      {"smiles": "CCCc1cc(=O)oc2c(C)c(O)c(CN3CCCCC3)cc12", "outcome": "inactive"}
    ]}
  ]
}
